# In PubChem BioAssay (NCI):
# Compounds without any hit were thinned out: in the full panel of roughly 79,000, 15% have a hit. Unmarked numbers belong to inactive results. Active and inactive are the calls of the source. No stated cut-off is given here; in the data, active means growth inhibition above about 70%; inactive means the rest.
# How the values were obtained:
# [1] = NCI Yeast Anticancer Drug Screen. Data for the rad52 strain (AID 147);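 further: 0% = growth of vehicle-treated control cultures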; conditions: S. cerevisiae rad52 mutant growth inhibition, hits give high values
# How it was run: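 Genetically altered yeast (DNA damage repair defect) treated with compound; inhibition calculated relative to vehicle.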
# [2] = NCI Yeast Anticancer Drug Screen. Data for the wt1 strain (AID 149);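 further: 0% = growth of vehicle-treated wt1 cultures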; conditions: S. cerevisiae wt1 strain (SPY 50644) growth inhibition, hits give high values
# How it was run: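 Measured: growth of wt1 yeast under compound versus vehicle treatment, reported as inhibition.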
# [3] = NCI Yeast Anticancer Drug Screen. Data for the rad50EPP+ strain (AID 151);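 further: 0% = growth of vehicle-treated control cultures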; conditions: S. cerevisiae rad50 mutant strain, hits give high values
# How it was run: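 Strain rad50EPP+; compound exposure; % growth inhibition vs vehicle.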
# [4] = NCI Yeast Anticancer Drug Screen. Data for the mgt1 strain (AID 153); conditions: S. cerevisiae mgt1 mutant growth inhibition, hits give high values
# How it was run: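 Read-out: yeast growth inhibition vs vehicle control. Strain mgt1, drawn from a panel altered in DNA damage repair or cell cycle control.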
# [5] = NCI Yeast Anticancer Drug Screen. Data for the rad50 strain (AID 155);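 further: 0% = growth of vehicle-only cultures of the same strain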; conditions: S. cerevisiae rad50 strain growth inhibition, hits give high values
# How it was run: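 Growth of the mutant yeast was measured after compound exposure and referenced to vehicle-treated cultures.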
# [6] = NCI Yeast Anticancer Drug Screen. Data for the mec2-1 strain (AID 157); conditions: S. cerevisiae mec2-1 strain, hits give high values
# How it was run: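 Cells of the genetically defined mec2-1 yeast strain are incubated with test compound. Inhibition of growth is calculated against vehicle-treated controls.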
# [7] = NCI Yeast Anticancer Drug Screen. Data for the rad14 strain (AID 159);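 further: 0% = growth of vehicle-treated control cultures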; conditions: S. cerevisiae rad14 strain growth inhibition, hits give high values
# How it was run: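 Here, inhibition of yeast growth was measured after compound exposure, using a strain with a genetic defect in DNA damage repair and vehicle-treated cultures as the reference.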
# [8] = NCI Yeast Anticancer Drug Screen. Data for the sgs1 mgt1 strain (AID 161);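 further: 0% = growth of cultures given vehicle only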; conditions: S. cerevisiae sgs1 mgt1 strain, hits give high values
# How it was run: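 Genetically altered yeast, compound exposure, growth inhibition relative to vehicle.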
# [9] = NCI Yeast Anticancer Drug Screen. Data for the CLN2oe strain (AID 163);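 further: 0% = growth of vehicle-only control cultures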; conditions: S. cerevisiae CLN2oe strain, hits give high values
# How it was run: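 Strain altered in cell-cycle control, incubated with compound; growth compared to solvent-treated controls.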
# [10] = NCI Yeast Anticancer Drug Screen. Data for the cln2 rad14 strain (AID 165);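 further: 0% = growth equal to vehicle treated cultures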; conditions: S. cerevisiae cln2 rad14 strain, hits give high values
# How it was run: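 The screen exposed genetically defined yeast (cln2 rad14) to test compounds and scored growth inhibition relative to vehicle-treated controls.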
# [11] = NCI Yeast Anticancer Drug Screen. Data for the bub3 strain (AID 167); conditions: S. cerevisiae bub3 mutant strain, hits give high values
# How it was run: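 Whole-cell yeast assay. The mutant strain was incubated with compounds, and growth inhibition was determined by comparison with vehicle-treated cells.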
# [12] = NCI Yeast Anticancer Drug Screen. Data for the wt2 strain (AID 169);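 further: 0% = growth of vehicle-treated yeast cultures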; conditions: S. cerevisiae wt2 strain growth inhibition, hits give high values
# How it was run: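 Steps: yeast strain treated with compound; growth recorded; inhibition calculated relative to cultures given vehicle alone.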
# [13] = NCI Yeast Anticancer Drug Screen. Data for the mlh1 strain (AID 171);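 further: 0% = growth of vehicle-treated control cultures of the same strain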; conditions: S. cerevisiae mlh1 strain growth inhibition, hits give high values
# How it was run: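 Yeast screen: mutant strain plus compound, growth scored against vehicle control wells.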
# [14] = NCI Yeast Anticancer Drug Screen. Data for the mlh1 rad18 strain (AID 175); conditions: S. cerevisiae mlh1 rad18 strain growth inhibition, hits give high values
# How it was run: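 Compound-treated yeast growth, normalised to vehicle controls. Strain bears defined DNA repair mutations.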
# [15] = NCI Yeast Anticancer Drug Screen. Data for the rad18 strain (AID 177); conditions: S. cerevisiae rad18 mutant growth inhibition, hits give high values
# How it was run: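 Inhibition values reflect reduced yeast growth compared with vehicle-treated controls, using a strain engineered with a DNA damage repair defect.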
# [16] = at 5.0 µM (retest, dose inferred, filed as 0.5)
# [17] = at 50.0 µM (retest, dose inferred, filed as 5.0)
structure (smiles),measurement,setting,value
Cc1ccccc1NC(=O)c1c(C)oc2c1C(=O)c1ccccc1C2=O,growth inhibition,[1]; at 1.2 µM,-7%
same,growth inhibition,[1]; at 3.7 µM,-6%
same,growth inhibition,[1]; at 11.0 µM,3%
same,growth inhibition,[1]; at 33.0 µM,17%
same,growth inhibition,[1]; at 100.0 µM,69%
same,growth inhibition,[2]; at 1.2 µM,-28%
same,growth inhibition,[2]; at 3.7 µM,-23%
same,growth inhibition,[2]; at 11.0 µM,-23%
same,growth inhibition,[2]; at 33.0 µM,-5%
same,growth inhibition,[2]; at 100.0 µM,60%
same,growth inhibition,[3]; at 1.2 µM,-8%
same,growth inhibition,[3]; at 3.7 µM,-17%
same,growth inhibition,[3]; at 11.0 µM,7%
same,growth inhibition,[3]; at 33.0 µM,42%
same,growth inhibition,[3]; at 100.0 µM,82% (active)
same,growth inhibition,[4]; at 1.2 µM,-40%
same,growth inhibition,[4]; at 3.7 µM,-35%
same,growth inhibition,[4]; at 11.0 µM,-21%
same,growth inhibition,[4]; at 33.0 µM,57%
same,growth inhibition,[4]; at 100.0 µM,93% (active)
same,growth inhibition,[5]; at 1.2 µM,-13%
same,growth inhibition,[5]; at 3.7 µM,-12%
same,growth inhibition,[5]; [16],6%
same,growth inhibition,[5]; at 11.0 µM,-1%
same,growth inhibition,[5]; at 33.0 µM,7%
same,growth inhibition,[5]; [17],33%
same,growth inhibition,[5]; at 50.0 µM,82.2% (active)
same,growth inhibition,[5]; at 100.0 µM,86% (active)
same,growth inhibition,[6]; at 1.2 µM,-28%
same,growth inhibition,[6]; at 3.7 µM,-31%
same,growth inhibition,[6]; [16],-10%
same,growth inhibition,[6]; at 11.0 µM,-24%
same,growth inhibition,[6]; at 33.0 µM,19%
same,growth inhibition,[6]; [17],71% (active)
same,growth inhibition,[6]; at 50.0 µM,50.5%
same,growth inhibition,[6]; at 100.0 µM,92% (active)
same,growth inhibition,[7]; at 1.2 µM,-45%
same,growth inhibition,[7]; at 3.7 µM,-28%
same,growth inhibition,[7]; at 11.0 µM,-26%
same,growth inhibition,[7]; at 33.0 µM,12%
same,growth inhibition,[7]; at 100.0 µM,93% (active)
same,growth inhibition,[8]; [16],-10%
same,growth inhibition,[8]; [17],3%
same,growth inhibition,[8]; at 50.0 µM,71% (active)
same,growth inhibition,[9]; at 1.2 µM,-13%
same,growth inhibition,[9]; at 3.7 µM,19%
same,growth inhibition,[9]; at 11.0 µM,9%
same,growth inhibition,[9]; at 33.0 µM,39%
same,growth inhibition,[9]; at 100.0 µM,87% (active)
same,growth inhibition,[10]; [16],1%
same,growth inhibition,[10]; [17],51%
same,growth inhibition,[10]; at 50.0 µM,53.1%
same,growth inhibition,[11]; at 1.2 µM,-57%
same,growth inhibition,[11]; at 3.7 µM,-36%
same,growth inhibition,[11]; [16],17%
same,growth inhibition,[11]; at 11.0 µM,-23%
same,growth inhibition,[11]; at 33.0 µM,25%
same,growth inhibition,[11]; [17],94% (active)
same,growth inhibition,[11]; at 50.0 µM,69.2%
same,growth inhibition,[11]; at 100.0 µM,85% (active)
same,growth inhibition,[12]; at 1.2 µM,-6%
same,growth inhibition,[12]; at 3.7 µM,-7%
same,growth inhibition,[12]; at 11.0 µM,14%
same,growth inhibition,[12]; at 33.0 µM,30%
same,growth inhibition,[12]; at 100.0 µM,87% (active)
same,growth inhibition,[13]; at 1.2 µM,-2%
same,growth inhibition,[13]; at 3.7 µM,-8%
same,growth inhibition,[13]; at 11.0 µM,-12%
same,growth inhibition,[13]; at 33.0 µM,-5%
same,growth inhibition,[13]; at 100.0 µM,85% (active)
same,growth inhibition,[14]; [16],-2%
same,growth inhibition,[14]; [17],76% (active)
same,growth inhibition,[14]; at 50.0 µM,77% (active)
same,growth inhibition,[15]; at 1.2 µM,-23%
same,growth inhibition,[15]; at 3.7 µM,-24%
same,growth inhibition,[15]; at 11.0 µM,-17%
same,growth inhibition,[15]; at 33.0 µM,-8%
same,growth inhibition,[15]; at 100.0 µM,55%
